Results reported in PubChem BioAssay (NCI).
Compounds without any hit were thinned out: in the full panel of roughly 79,000, 15% have a hit. Calls of active or inactive are those of the source. Rule as the data show it: active = growth inhibition above about 70%; inactive = the rest.

Experiments:
[1] = NCI Yeast Anticancer Drug Screen. Data for the rad50 strain (AID 155);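 also: 0% = growth of vehicle-only cultures of the same strain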; settings: S. cerevisiae rad50 strain growth inhibition, active compounds read high
Outline: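 A DNA repair-deficient yeast mutant serves as the test organism; compound-induced growth inhibition is calculated against vehicle-treated cells.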

[2] = NCI Yeast Anticancer Drug Screen. Data for the mec2-1 strain (AID 157); settings: S. cerevisiae mec2-1 strain, active compounds read high
Outline: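 Growth inhibition is read against vehicle-treated controls after compound exposure of the mec2-1 yeast strain, which is defective in DNA damage repair or cell cycle control.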

[3] = NCI Yeast Anticancer Drug Screen. Data for the sgs1 mgt1 strain (AID 161);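 also: 0% = growth of cultures given vehicle only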; settings: S. cerevisiae sgs1 mgt1 strain, active compounds read high
Outline: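 This yeast growth screen uses a strain with defined DNA-repair lesions; compound-treated growth is compared with vehicle-treated growth.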

[4] = NCI Yeast Anticancer Drug Screen. Data for the cln2 rad14 strain (AID 165);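 also: 0% = growth equal to vehicle treated cultures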; settings: S. cerevisiae cln2 rad14 strain, active compounds read high
Outline: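 Growth inhibition, relative to vehicle-treated controls, is the read-out. The test organism is a yeast strain with defined genetic alterations, cln2 rad14.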

[5] = NCI Yeast Anticancer Drug Screen. Data for the bub3 strain (AID 167); settings: S. cerevisiae bub3 mutant strain, active compounds read high
Outline: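 Inhibition values come from growth of compound-treated mutant yeast normalised to vehicle-treated controls.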

[6] = NCI Yeast Anticancer Drug Screen. Data for the mlh1 rad18 strain (AID 175); settings: S. cerevisiae mlh1 rad18 strain growth inhibition, active compounds read high
Outline: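 Cells of a genetically altered yeast strain, deficient in DNA damage repair, were treated with compound. Their growth was then compared with that of vehicle-treated cultures to give inhibition.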

[7] = at 5.0 µM (retest, dose inferred, filed as 0.5)
[8] = at 50.0 µM (retest, dose inferred, filed as 5.0)

Measured: growth inhibition

CC1=C[P+](c2ccccc2)(c2ccccc2)C=C(c2ccccc2)O1
inactive: [1]; [7] 51% | [2]; [7] 24% | [3]; [7] 25% | [4]; [7] 42% | [5]; [7] 64% | [6]; [7] 34%
active: [1]; [8] 94% | [1]; at 50.0 µM 84.5% | [2]; [8] 98% | [2]; at 50.0 µM 88.1% | [3]; [8] 94% | [3]; at 50.0 µM 87.4% | [4]; [8] 89% | [4]; at 50.0 µM 84.8% | [5]; [8] 97% | [5]; at 50.0 µM 90.4% | [6]; [8] 93% | [6]; at 50.0 µM 89%

CCOC(=O)/C(=C\c1cccc(Br)c1)C(C)=O
inactive: [1]; [7] 47% | [2]; [7] 51% | [3]; [7] 47% | [4]; [7] 45%
active: [1]; [8] 100% | [1]; at 50.0 µM 92.8% | [2]; [8] 99% | [2]; at 50.0 µM 94.9% | [3]; [8] 99% | [3]; at 50.0 µM 93.1% | [4]; [8] 99% | [4]; at 50.0 µM 92.9% | [5]; [7] 87% | [5]; [8] 100% | [5]; at 50.0 µM 92.7% | [6]; [7] 82% | [6]; [8] 100% | [6]; at 50.0 µM 92.5%

O=C1OC(CC(=O)c2ccc(Cl)cc2Cl)C(Cl)=C1Cl (configuration not stated)
active: [3]; at 50.0 µM 93% | [4]; at 50.0 µM 78.4% | [6]; at 50.0 µM 97.3%
inactive: [1]; [7] 0% | [1]; [8] 20% | [1]; at 50.0 µM 51% | [2]; [7] 8% | [2]; [8] 32% | [2]; at 50.0 µM 53.4% | [3]; [7] 4% | [3]; [8] 50% | [4]; [7] 1% | [4]; [8] 6% | [5]; [7] -7% | [5]; [8] 10% | [5]; at 50.0 µM 58.5% | [6]; [7] -1% | [6]; [8] 41%

c1nc2nc(N3CCOCC3)nc(N3CCCCC3)c2[nH]1
inactive: [1]; [7] -22% | [1]; [8] -14% | [1]; at 50.0 µM -1.35% | [2]; [7] -18% | [2]; [8] -18% | [2]; at 50.0 µM 3.25% | [3]; [7] 2% | [3]; [8] 2% | [3]; at 50.0 µM 2.45% | [4]; [7] -2% | [4]; [8] 0% | [4]; at 50.0 µM 6.7% | [5]; [7] -1% | [5]; [8] -9% | [5]; at 50.0 µM -43.2% | [6]; [7] -19% | [6]; [8] 10% | [6]; at 50.0 µM -0.15%

CC(C)CCN1CCC2(CCCCC2)CC1
active: [4]; at 50.0 µM 88.3%
inactive: [1]; [7] 4% | [1]; [8] 1% | [1]; at 50.0 µM 40.5% | [2]; [7] 5% | [2]; [8] -6% | [2]; at 50.0 µM 24.1% | [3]; [7] 6% | [3]; [8] 0% | [3]; at 50.0 µM 51.3% | [4]; [7] 7% | [4]; [8] -5% | [5]; [7] 2% | [5]; [8] -3% | [5]; at 50.0 µM 59.5% | [6]; [7] 5% | [6]; [8] 3% | [6]; at 50.0 µM 66.3%

CN(NC1OC(=O)c2ccccc21)c1ccc(C(F)(F)F)cc1[N+](=O)[O-] (configuration not stated)
inactive: [1]; [7] 46% | [1]; [8] 39% | [1]; at 50.0 µM 65.7% | [2]; [7] 33% | [2]; [8] 36% | [2]; at 50.0 µM 54.2% | [3]; [7] 43% | [3]; [8] 49% | [3]; at 50.0 µM 55.1% | [4]; [7] 25% | [4]; [8] 31% | [5]; [7] 43% | [5]; [8] 69% | [5]; at 50.0 µM 36.2% | [6]; [7] 47% | [6]; [8] 48% | [6]; at 50.0 µM 54.5%
active: [4]; at 50.0 µM 71.2%

CC(NC(=O)C(Cc1ccccc1)NC(=O)c1ccc[n+](Cc2ccccc2)c1)C(N)=O (configuration not stated)
inactive: [1]; [7] 0% | [1]; [8] -5% | [1]; at 50.0 µM 0.65% | [2]; [7] 0% | [2]; [8] -2% | [2]; at 50.0 µM -3.05% | [3]; [7] -1% | [3]; [8] 3% | [3]; at 50.0 µM -9.9% | [4]; [7] 0% | [4]; [8] -1% | [4]; at 50.0 µM -4.7% | [5]; [7] 1% | [5]; [8] -11% | [5]; at 50.0 µM -1.9% | [6]; [7] -1% | [6]; [8] -2% | [6]; at 50.0 µM 28.1%

Cc1ccc(SC2=C(N(C)C)C(=O)c3ccccc3C2=O)cc1
active: [1]; [8] 90% | [1]; at 50.0 µM 96% | [2]; [8] 94% | [3]; [8] 91% | [3]; at 50.0 µM 77.3% | [4]; [8] 94% | [5]; [8] 90% | [5]; at 50.0 µM 95.2% | [6]; [8] 89% | [6]; at 50.0 µM 89.7%
inactive: [1]; [7] 3% | [2]; [7] -13% | [2]; at 50.0 µM 14.1% | [3]; [7] -1% | [4]; [7] 42% | [4]; at 50.0 µM 58.1% | [5]; [7] 4% | [6]; [7] -3%

Cc1cc(C)c([O-])c(-[n+]2c(-c3ccccc3)cc(-c3ccccc3)cc2-c2ccccc2)c1
active: [1]; at 50.0 µM 90.8% | [2]; at 50.0 µM 92.5% | [3]; at 50.0 µM 91% | [4]; at 50.0 µM 89.8% | [5]; at 50.0 µM 92.2% | [6]; at 50.0 µM 89.7%
inactive: [1]; [7] 14% | [1]; [8] 14% | [2]; [7] 1% | [2]; [8] 1% | [3]; [7] 22% | [3]; [8] 22% | [4]; [7] -8% | [4]; [8] -8% | [5]; [7] -2% | [5]; [8] -2% | [6]; [7] 3% | [6]; [8] 3%
